CHX counter = counter-screen hit for Shiga toxin inhibitors, cycloheximide; cell reporter, cycloheximide protein synthesis inhibition counterscreen; max response, %; actives 12% (n = 300,000); AID 2314; in the data active = max response mostly above about 13%, no sharp cut-off; inactive = mostly below about 14%; note: read at 38.3 µM for the half of the compounds with a filed dose; 0% is about no effect
HCV inhibitor = blocks hepatitis C virus. Huh7.5.1 HCVcc-Cre infection, luciferase reporter, 44 h. AID 651820. Potency, µM (titrated, usually from 41.8 µM), for the others: at the highest dose activity change, negative = inhibition, usual class: inhibitors. actives 3.4% (n = 340,000); active = well fitted inhibition curve with a large enough effect; inconclusive = small, poorly fitted or top-dose-only effect, or another doubt; inactive = no such curve, though single readings can be large or run the other way; note: potency is the fitted concentration of half-maximal effect; % is set by controls: 0 for no effect and ±100 for the full control effect
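Luciferase read-out (15 sec integration) after a 15 min room-temperature substrate step quantifies HCVcc-Cre infection. Cells, 1,000 per well, had compound added 4 h post-plating, then virus at ~0.5 moi, and were cultured 44 h.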
FMDV inh = foot and mouth disease virus antiviral activity. actives 1.2% (n = 410,000). FMDV antiviral cell-based qHTS. Potency, µM (series often up to 57.9 µM), inactives show at the highest dose activity change, negative = inhibition, actives largely listed as inhibitors; calls by dose curve; tested in HEK293T cells; note: read-out not given here; potency is the fitted concentration of half-maximal effect; % is set by controls: 0 for no effect and ±100 for the full control effect; nearly all actives have a fitted effect of over 45% in size
Marburg entry inh = blocks Marburg virus binding to or entry into cells; Marburg virus pseudotyped entry inhibition, cell reporter; Potency, µM (doses to about 37.8 µM), inactives show at the top dose activity change, negative = inhibition, usual class: inhibitors; actives 1.8% (n = 300,000); AID 540276; calls by dose curve; tested in HEK293 cells; note: potency is the fitted concentration of half-maximal effect; % is set by controls: 0 for no effect and ±100 for the full control effect
Lassa entry inh = blocks Lassa virus binding to or entry into cells | Lassa virus pseudotype entry inhibition, cell reporter | Potency, µM (series often up to 37.9 µM), inactives show at the top dose activity change, negative = inhibition, actives largely listed as inhibitors | actives 1.2% (n = 300,000); calls by dose curve; tested in HEK293 cells; note: potency is the fitted concentration of half-maximal effect; % is set by controls: 0 for no effect and ±100 for the full control effect; nearly all actives have a fitted effect of over 50% in size
Shiga toxin inh = inhibitors of Shiga toxin in Vero cells; AID 2315; actives 9.2% (n = 290,000); Vero cells, Shiga toxin protein synthesis inhibition reporter; inhibition, % at 38.7 µM; in the data active = inhibition mostly above about 28%, no sharp cut-off; inactive = mostly below about 43%; note: 0% is about no effect
An asterisk follows results filed as active; ! = not active in a repeat; [ ] = another dose, or the depositor's remark. Compounds with a hit are over-represented: about 13% of the library has one in this group of screens.

`CS(=O)(=O)Nc1ccc(OCc2ccccc2)cc1` gave CHX counter 18.6*, HCV inhibitor -10.3%, FMDV inh 0.0%, Marburg entry inh 17.5%, Lassa entry inh -0.6% and Shiga toxin inh 55.0.
For CCCNC(=O)c1noc2c1CCc1cc(OC)ccc1-2 the results were CHX counter 48.2*, HCV inhibitor inconclusive, FMDV inh -15.9% and Shiga toxin inh 70.9*.
`CCOc1ccc(Nc2nc(C)c(NC(=O)c3cccc(OC)c3)c(Nc3ccc(OCC)cc3)n2)cc1` gave FMDV inh inconclusive, Marburg entry inh 11.2µM* and Lassa entry inh 2.8%[46.1 µM].
`CCOC(=O)c1cc(C(=O)Nc2ccccc2F)nn1C` gave CHX counter 37.2*, HCV inhibitor -4.0%, FMDV inh 7.9%, Marburg entry inh inconclusive, Lassa entry inh inconclusive and Shiga toxin inh 72.0*.
Screening CC(=O)Nc1c(Cl)cc2c(c1Cl)C(=O)c1ccccc1-2 returned HCV inhibitor 11.2µM*, FMDV inh 17.2%, Marburg entry inh -8.6% and Lassa entry inh inconclusive.
Screening CC(=O)Nc1cccc(OCc2ccc(S(=O)(=O)Cc3ccccc3)cc2)c1 returned CHX counter 40.0*, HCV inhibitor inconclusive, FMDV inh -14.3%, Marburg entry inh -24.9%, Lassa entry inh -1.4% and Shiga toxin inh 64.4*.
Screening CCc1cc(-c2n[nH]c(=S)n2Cc2ccccc2)cs1 returned CHX counter -2.4, HCV inhibitor inconclusive, FMDV inh -22.0%, Marburg entry inh 7.5%, Lassa entry inh -2.6% and Shiga toxin inh -18.2.
CC1CC(Nc2ccccc2)c2ccccc2N1C(=O)c1ccncc1 (stereo not drawn) was read as CHX counter -4.8, HCV inhibitor 4.2%, FMDV inh -2.5%, Marburg entry inh 10µM*, Lassa entry inh -24.2% and Shiga toxin inh -9.5.
For COc1ccccc1C(=O)NNC(=O)c1cccc(C)c1 the results were CHX counter 23.5*, HCV inhibitor 5.4%, FMDV inh 36.2%, Marburg entry inh inconclusive and Lassa entry inh 4.5%.
Screening Nc1ccc(Oc2cccc(Oc3ccc(N)cc3)c2)cc1 returned CHX counter -16.7, HCV inhibitor -11.1%, FMDV inh 10µM*, Marburg entry inh inconclusive, Lassa entry inh inconclusive and Shiga toxin inh -20.6.
CCCn1nnc(NC(=S)NC(=O)Cc2ccccc2)n1 was read as CHX counter 7.0, HCV inhibitor -0.2%, FMDV inh 11.7%, Marburg entry inh -3.4%[46.1 µM], Lassa entry inh 0.4%[46.1 µM] and Shiga toxin inh 18.5.
CCN(CC)CCCNC(=O)c1cc2nc3c(c(C(F)(F)F)n2n1)CCc1ccccc1-3 was read as CHX counter -2.7, HCV inhibitor 1.58µM*, FMDV inh -8.9%, Marburg entry inh inconclusive, Lassa entry inh -3.2% and Shiga toxin inh -15.3.
For CCOC(=O)c1ccc(N2C(=O)c3n[nH]c(C)c3C2c2ccc(O)cc2)cc1 (stereo not drawn) the results were CHX counter 2.2, HCV inhibitor -7.1%, FMDV inh -18.0%, Marburg entry inh 4.2%, Lassa entry inh -11.6% and Shiga toxin inh -3.0.
`N/C(=N\OC(=O)c1ccc(Cl)cc1)c1ccccn1` gave CHX counter 7.2, HCV inhibitor inconclusive, FMDV inh -79.4%, Marburg entry inh inconclusive, Lassa entry inh inconclusive and Shiga toxin inh 32.6.
For Cc1cc(O)c2c(c1)C(=O)C13C(=C2O)C(=O)[C@H]2[C@@H](O)[C@@H]1[C@H]1[C@H](O)[C@@H]3C(=O)C3=C(O)c4c(O)cc(C)cc4C(=O)C312 (stereo partly drawn) the results were HCV inhibitor 10µM* and FMDV inh -2.8%.
For COc1cccc(C(=O)N/N=C(/CCC(=O)O)c2ccccc2)c1 the results were CHX counter 52.4*, HCV inhibitor 1.5%, FMDV inh -12.1%, Marburg entry inh inconclusive, Lassa entry inh -11.9% and Shiga toxin inh active.
For O=C(Nc1ccccc1C(=O)NCc1cccnc1)c1cccc([N+](=O)[O-])c1 the results were CHX counter 6.5, HCV inhibitor -25.1%, FMDV inh -21.2%, Marburg entry inh -25.5%[46.1 µM], Lassa entry inh 14.8% and Shiga toxin inh -16.1.
For Cc1cc(-c2ccc(NS(=O)(=O)c3ccccc3)c(C)c2)ccc1NS(=O)(=O)c1ccccc1 the results were HCV inhibitor 8.91µM*, FMDV inh -0.9%, Marburg entry inh inconclusive and Lassa entry inh inconclusive.
`CN(C)CCNc1oc(-c2cccc(Cl)c2)nc1C#N` gave CHX counter -2.9, HCV inhibitor inconclusive, FMDV inh 13.7%, Marburg entry inh -7.2%, Lassa entry inh -0.6% and Shiga toxin inh -4.7.
Cc1ccc2c(c1)N(C(=O)CCC(=O)NCCCN1CCOCC1)CCO2 was read as CHX counter -1.5, HCV inhibitor 7.0%, FMDV inh -18.4% and Shiga toxin inh 5.0.
Screening Cc1cc(C(=O)Nc2sc(C)c(-c3ccc(F)cc3)c2C(N)=O)no1 returned CHX counter 61.6*, HCV inhibitor 5.3%, FMDV inh 23.4%, Marburg entry inh inconclusive, Lassa entry inh inconclusive and Shiga toxin inh 83.6*.
`COc1cccc(NC(=O)CN(C)C(=O)CN2C(=O)NC(C)(c3ccc(C)cc3)C2=O)c1` (stereo not drawn) gave HCV inhibitor -11.9% and FMDV inh -7.2%.
`O=C(CSc1nc2ccccc2c(=O)n1CCCO)NCc1ccccc1` gave CHX counter 9.9, HCV inhibitor 15.0%, FMDV inh 4.3%, Marburg entry inh -1.7%, Lassa entry inh inconclusive and Shiga toxin inh 19.7.
Screening CCn1cc2nc(SCC(=O)Nc3ccc(OC)cc3OC)n(Cc3ccc(Cl)cc3)c(=O)c2n1 returned FMDV inh 46.5%, Marburg entry inh inconclusive and Lassa entry inh inconclusive.
Screening N/C(=N\OC(=O)c1ccco1)c1cccc([N+](=O)[O-])c1 returned CHX counter 48.2*, HCV inhibitor 8.3%, FMDV inh 56.8%, Marburg entry inh 10.9%[14.2 µM], Lassa entry inh 16.7% and Shiga toxin inh 121.0*.
For O=C(Nc1ccccc1Cc1ccccc1)c1oc2ccccc2c1COc1ccccc1 the results were CHX counter -1.9, HCV inhibitor 7.9%, FMDV inh inconclusive, Marburg entry inh inconclusive, Lassa entry inh 4.1% and Shiga toxin inh -4.4.
Screening COc1ccc(Cl)cc1NC(=O)CCc1nc(-c2ccccc2F)no1 returned CHX counter -12.7, HCV inhibitor -20.3%, FMDV inh -11.7%, Marburg entry inh 9.1%[46.1 µM], Lassa entry inh -10.4% and Shiga toxin inh -28.3.
For CCCC(=O)Nc1sc(C(=O)Nc2cccc(N)c2)c(C)c1C(=O)OC the results were CHX counter 51.4*, HCV inhibitor inconclusive, FMDV inh 32.9%, Marburg entry inh inconclusive, Lassa entry inh inconclusive and Shiga toxin inh 59.4*.
`O=C(NC1CCN(C(=O)N2c3ccccc3Sc3ccccc32)CC1)c1ccccc1Cl` gave CHX counter -2.6, HCV inhibitor -9.9%, Marburg entry inh 16.4µM*, Lassa entry inh -14.8% and Shiga toxin inh -11.9.

Bioassay records (PubChem BioAssay)
